The first assay relates to DIPGX29 (H3.3 K27M diffuse intrinsic pontine glioma line). The assay can be described thus: growth inhibition (% activity, log2 RLU normalised to DMSO / staurosporine); higher = more growth inhibition. Conditions: 33 µM. In outline: (§1)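 Cells (pHGG lines and H9-derived neural stem cells) were plated on Geltrex-coated 384-well plates and exposed to approved drugs at a single final concentration of about 33 μM, in triplicate, for 7 days at 37 °C, 5% CO2. Log2-transformed CellTiter-Glo luminescence was normalised per plate to % activity between solvent and positive control wells, and the growth-inhibition value is the median over replicates.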
Consider `C[C@]12C=CC(=O)C=C1CC[C@H]1[C@@H]3C[C@@H](O)[C@](O)(C(=O)CO)[C@@]3(C)C[C@H](O)[C@@]12F`, for which the growth inhibition was determined as 0.877%.
Take `NCCC(O)(P(=O)(O)O)P(=O)(O)O`: the growth inhibition was 0.943%.
The same measure, in the same setting: in the case of `CCC[C@@H]1C[C@@H](C(=O)N[C@@H]([C@H]2O[C@H](SC)[C@H](OP(=O)(O)O)[C@@H](O)[C@H]2O)[C@H](C)Cl)N(C)C1` it was -4.37%; in that of `CC(C)[C@H](N)C(=O)OCC(CO)OCn1cnc2c(=O)[nH]c(N)nc21` (stereo not given in full), -0.214%; in that of `Nc1ccc(S(=O)(=O)Nc2ccccn2)cc1`, 0.131%.
Still for that read-out and setting: under `CCCCCCCCCCCCCCCCO` stands -0.933%; under `CC(CN(C)C)CN1c2ccccc2CCc2ccccc21` (stereo not given), -1.45%; under `NCCCC[C@H](N[C@@H](CCc1ccccc1)C(=O)O)C(=O)N1CCC[C@H]1C(=O)O`, -0.869%.
Turning to `CC(N)C12CC3CC(CC(C3)C1)C2` (stereo not given), the growth inhibition is -0.149%.
On to `CCCCCN(C)CCC(O)(P(=O)(O)O)P(=O)(O)O`, for which the growth inhibition is -3.97%.
For the compound `CSc1ccc2c(c1)N(CCC1CCCCN1C)c1ccccc1S2` (stereo not given), the growth inhibition came out at 1.58%.
Turning to `CN/C(=N\CCSCc1nc[nH]c1C)NC#N`, the growth inhibition came to 0.842%.
Turning to `CN[C@@H]1[C@H](O[C@H]2[C@H](O[C@H]3[C@H](O)[C@@H](O)[C@H](N=C(N)N)[C@@H](O)[C@@H]3N=C(N)N)O[C@@H](C)[C@]2(O)C=O)O[C@@H](CO)[C@H](O)[C@H]1O`, the growth inhibition stood at 0.0944%.
Still for that read-out and setting: under `COc1cc2c(cc1O)CC[C@@H]1[C@@H]2CC[C@]2(C)[C@@H](O)CC[C@@H]12` stands 9.48%; under `CC(C)C[C@H](NC(=O)[C@H](O)[C@H](N)Cc1ccccc1)C(=O)O`, 1.26%.
Consider `CC=CC1=C(C(=O)O)N2C(=O)[C@@H](NC(=O)[C@H](N)c3ccc(O)cc3)[C@H]2SC1`, for which the growth inhibition was -1.6%.
On the same count and under the same terms, under `Cc1cc2c(s1)Nc1ccccc1N=C2N1CCN(C)CC1` stands 1.66%; under `OC(Cn1cncn1)(Cn1cncn1)c1ccc(F)cc1F`, 0.884%; under `CC(C)C[C@H](NC(=O)[C@H](Cc1ccccc1)NC(=O)c1cnccn1)B(O)O`, 53.3%.
On the same count and under the same terms, in the case of `Clc1ccccc1CN1CCc2sccc2C1` it was 1.5%.
Same read-out and setting: in the case of `CNC(CC(C)C)C(=O)NC1C(=O)NC(CC(N)=O)C(=O)NC2C(=O)NC3C(=O)NC(C(=O)NC(C(=O)O)c4cc(O)cc(O)c4-c4cc3ccc4O)C(O)c3ccc(c(Cl)c3)Oc3cc2cc(c3OC2OC(CO)C(O)C(O)C2OC2CC(C)(N)C(O)C(C)O2)Oc2ccc(cc2Cl)C1O` (stereo not given) it was -1.35%.
Take `Nc1ccc(S(=O)(=O)Nc2ncccn2)cc1`: the growth inhibition was found to be 0.254%.
Turning to `COC1=C(OC)C(=O)C(CCCCCCCCCCO)=C(C)C1=O`, the growth inhibition came to 3.13%.
Consider `C=C[C@H]1CN2CC[C@H]1C[C@H]2[C@H](O)c1ccnc2ccc(OC)cc12`, for which the growth inhibition was 2.06%.
For `COC(=O)C1=C(C#N)NC(C)=C(C(=O)OC(C)C)C1c1cccc([N+](=O)[O-])c1` (stereo not given), the growth inhibition was -1.9%.
Take `CS(=O)(=O)c1ccc(C(=O)Nc2ccc(Cl)c(-c3ccccn3)c2)c(Cl)c1`: the growth inhibition amounted to 2.56%.
In the case of `N=C(N=C(N)N)N1CCOCC1`, the growth inhibition worked out at 0.894%.
As for `CCOC(=O)c1c(CSc2ccccc2)n(C)c2cc(Br)c(O)c(CN(C)C)c12`, the growth inhibition was found to be 0.0747%.
`CCC[C@H](N[C@@H](C)C(=O)N1[C@H](C(=O)O)C[C@@H]2CCCC[C@@H]21)C(=O)OCC`: the growth inhibition came to 1.9%.
For `CC(=O)OCC(=O)[C@@]12N=C(C)O[C@@H]1C[C@H]1[C@@H]3CCC4=CC(=O)C=C[C@]4(C)[C@H]3[C@@H](O)C[C@@]12C`, the growth inhibition was 2.06%.
With `CCCNC(C)C(=O)Nc1c(C)csc1C(=O)OC` (stereo not given), the growth inhibition amounted to 0.453%.
Regarding `Clc1ccc(C(Cn2ccnc2)OCc2csc3c(Cl)cccc23)c(Cl)c1` (stereo not given), the growth inhibition was 2.06%.
As for `COc1ccccc1OCCNCC(O)COc1cccc2[nH]c3ccccc3c12` (stereo not given), the growth inhibition came to 6.61%.
In the case of `O=C1O[C@H]([C@@H](O)CO)C([O-])=C1O.[Na+]`, the growth inhibition is -5.78%.
Regarding `CC(C)NCC(O)c1ccc(NS(C)(=O)=O)cc1` (stereo not given), the growth inhibition was -1.59%.
On the same count and under the same terms, in the case of `Cn1nnc2c(C(N)=O)ncn2c1=O` it was -1.97%; in that of `O=C(Nc1cccc2c(=O)cc(-c3nnn[nH]3)oc12)c1ccc(OCCCCc2ccccc2)cc1`, 2.7%; in that of `CN1CCC(=C2c3ccccc3CCc3sccc32)CC1`, 2.69%.
The same measure, in the same setting: under `Clc1ccc(CCC(Cn2ccnc2)Sc2c(Cl)cccc2Cl)cc1` (stereo not given) stands 5.06%; under `COC(=O)[C@@H]1CC2=CC(=O)CC[C@]2(C)[C@@]23O[C@@H]2C[C@@]2(C)[C@@H](CC[C@@]24CCC(=O)O4)[C@H]13`, 0.0665%.

The test system of the next assay is DIPGX37 (H3.3 K27M diffuse intrinsic pontine glioma line). The assay is described as above. To be noted: 33 µM. The gist of the method:
as §1
For the compound `C[C@]12C=CC(=O)C=C1CC[C@H]1[C@@H]3C[C@@H](O)[C@](O)(C(=O)CO)[C@@]3(C)C[C@H](O)[C@@]12F`, the growth inhibition came to 1.05%.
For `NCCC(O)(P(=O)(O)O)P(=O)(O)O`, the growth inhibition came to 2.91%.
Consider `CCC[C@@H]1C[C@@H](C(=O)N[C@@H]([C@H]2O[C@H](SC)[C@H](OP(=O)(O)O)[C@@H](O)[C@H]2O)[C@H](C)Cl)N(C)C1`, for which the growth inhibition is -1.53%.
On the same count and under the same terms, under `CC(C)[C@H](N)C(=O)OCC(CO)OCn1cnc2c(=O)[nH]c(N)nc21` (stereo not given in full) stands 1.96%; under `Nc1ccc(S(=O)(=O)Nc2ccccn2)cc1`, -0.785%.
Still for that read-out and setting: in the case of `CCCCCCCCCCCCCCCCO` it was 2.94%; in that of `CC(CN(C)C)CN1c2ccccc2CCc2ccccc21` (stereo not given), -0.198%.
The same measure, in the same setting: under `NCCCC[C@H](N[C@@H](CCc1ccccc1)C(=O)O)C(=O)N1CCC[C@H]1C(=O)O` stands -1.25%; under `CC(N)C12CC3CC(CC(C3)C1)C2` (stereo not given), 2.59%; under `CCCCCN(C)CCC(O)(P(=O)(O)O)P(=O)(O)O`, 2.62%.
On to `CSc1ccc2c(c1)N(CCC1CCCCN1C)c1ccccc1S2` (stereo not given), for which the growth inhibition is 0.408%.
The same measure, in the same setting: under `CN/C(=N\CCSCc1nc[nH]c1C)NC#N` stands 1.91%.
Same read-out and setting: in the case of `CN[C@@H]1[C@H](O[C@H]2[C@H](O[C@H]3[C@H](O)[C@@H](O)[C@H](N=C(N)N)[C@@H](O)[C@@H]3N=C(N)N)O[C@@H](C)[C@]2(O)C=O)O[C@@H](CO)[C@H](O)[C@H]1O` it was -5.46%; in that of `COc1cc2c(cc1O)CC[C@@H]1[C@@H]2CC[C@]2(C)[C@@H](O)CC[C@@H]12`, 1.66%.
For the compound `CC(C)C[C@H](NC(=O)[C@H](O)[C@H](N)Cc1ccccc1)C(=O)O`, the growth inhibition stood at 0.0198%.
On the same count and under the same terms, under `CC=CC1=C(C(=O)O)N2C(=O)[C@@H](NC(=O)[C@H](N)c3ccc(O)cc3)[C@H]2SC1` stands 0.508%.
Regarding `Cc1cc2c(s1)Nc1ccccc1N=C2N1CCN(C)CC1`, the growth inhibition amounted to 3.63%.
The same measure, in the same setting: in the case of `OC(Cn1cncn1)(Cn1cncn1)c1ccc(F)cc1F` it was -0.267%; in that of `CC(C)C[C@H](NC(=O)[C@H](Cc1ccccc1)NC(=O)c1cnccn1)B(O)O`, 60.7%.
On the same count and under the same terms, under `Clc1ccccc1CN1CCc2sccc2C1` stands 3.08%; under `CNC(CC(C)C)C(=O)NC1C(=O)NC(CC(N)=O)C(=O)NC2C(=O)NC3C(=O)NC(C(=O)NC(C(=O)O)c4cc(O)cc(O)c4-c4cc3ccc4O)C(O)c3ccc(c(Cl)c3)Oc3cc2cc(c3OC2OC(CO)C(O)C(O)C2OC2CC(C)(N)C(O)C(C)O2)Oc2ccc(cc2Cl)C1O` (stereo not given), -1.91%.
Still for that read-out and setting: in the case of `Nc1ccc(S(=O)(=O)Nc2ncccn2)cc1` it was 1.69%; in that of `COC1=C(OC)C(=O)C(CCCCCCCCCCO)=C(C)C1=O`, 3.03%; in that of `C=C[C@H]1CN2CC[C@H]1C[C@H]2[C@H](O)c1ccnc2ccc(OC)cc12`, 3.05%.
On to `COC(=O)C1=C(C#N)NC(C)=C(C(=O)OC(C)C)C1c1cccc([N+](=O)[O-])c1` (stereo not given), for which the growth inhibition is -0.628%.
Same read-out and setting: under `CS(=O)(=O)c1ccc(C(=O)Nc2ccc(Cl)c(-c3ccccn3)c2)c(Cl)c1` stands 2.2%; under `N=C(N=C(N)N)N1CCOCC1`, 3.09%.
Turning to `CCOC(=O)c1c(CSc2ccccc2)n(C)c2cc(Br)c(O)c(CN(C)C)c12`, the growth inhibition was -1.13%.
Still for that read-out and setting: in the case of `CCC[C@H](N[C@@H](C)C(=O)N1[C@H](C(=O)O)C[C@@H]2CCCC[C@@H]21)C(=O)OCC` it was 3.94%; in that of `CC(=O)OCC(=O)[C@@]12N=C(C)O[C@@H]1C[C@H]1[C@@H]3CCC4=CC(=O)C=C[C@]4(C)[C@H]3[C@@H](O)C[C@@]12C`, 0.767%; in that of `CCCNC(C)C(=O)Nc1c(C)csc1C(=O)OC` (stereo not given), 0.894%.
For `Clc1ccc(C(Cn2ccnc2)OCc2csc3c(Cl)cccc23)c(Cl)c1` (stereo not given), the growth inhibition was 3.55%.
On the same count and under the same terms, under `COc1ccccc1OCCNCC(O)COc1cccc2[nH]c3ccccc3c12` (stereo not given) stands 2.55%; under `O=C1O[C@H]([C@@H](O)CO)C([O-])=C1O.[Na+]`, -2.29%.
The same measure, in the same setting: under `CC(C)NCC(O)c1ccc(NS(C)(=O)=O)cc1` (stereo not given) stands 1.48%; under `Cn1nnc2c(C(N)=O)ncn2c1=O`, 0.303%; under `O=C(Nc1cccc2c(=O)cc(-c3nnn[nH]3)oc12)c1ccc(OCCCCc2ccccc2)cc1`, 2.86%.
Still for that read-out and setting: in the case of `CN1CCC(=C2c3ccccc3CCc3sccc32)CC1` it was 1.01%; in that of `Clc1ccc(CCC(Cn2ccnc2)Sc2c(Cl)cccc2Cl)cc1` (stereo not given), 1.97%; in that of `COC(=O)[C@@H]1CC2=CC(=O)CC[C@]2(C)[C@@]23O[C@@H]2C[C@@]2(C)[C@@H](CC[C@@]24CCC(=O)O4)[C@H]13`, 2.47%.
